Screens from PubChem.
mHTT-CaM PPI inh = inhibitors of human mutant huntingtin-calmodulin interaction. P42858. AlphaScreen His-mHTT/GST-CaM binding, luminescence. inhibition, % at 15 µM. actives 3.6% (n = 190,000). AID 1671202;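 also: 0% = both proteins with DMSO and 100% = one protein alone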
Pf apPOL inh = Pf-apPOL DNA polymerase inhibition; inhibition, % at 10 µM; AID 1794808; actives 0.25% (n = 210,000); Recombinant Pf-apPOL, molecular beacon fluorescence, 1.5 h
* hit, by the source's call; i = inactive; . = not tested or not shown. A selection: hits, their analogues and other compounds. The true share with any hit is near 3.5%. Rule as the data show it: active = inhibition above about 50%; inactive = the rest.

SMILES	mHTT-CaM PPI inh	Pf apPOL inh
O=C(CSc1nnc(-c2ccco2)c(-c2ccco2)n1)Nc1cnc2ccccc2c1	93.0*	-0.9
COc1ccc(C2=Nn3c(nnc3-c3ccccc3F)SC2)cc1	6.0	.
COc1ccccc1CCC(=O)N1CCc2nc3cc(-c4ccccc4)[nH]n3c(=O)c2C1	2.6	-0.8
CC(C)NC(=O)c1cc2c(s1)CCN(C(=O)c1ccc(F)cc1)C2	-7.2	2.3
Cc1ccc2ccc(C(Nc3ccccn3)c3ccccc3Cl)c(O)c2n1 (centres undefined)	64.0*	2.6
CC(NC(=O)C1CCCCC1C(=O)O)c1ccccc1 (centres undefined)	3.4	-2.2
Cc1nc(Nc2ccc(F)cn2)sc1C(=O)N1CCN(c2ccc(F)cc2)CC1	84.5*	-4.6
COc1ccc(NC(=O)Nc2ccccc2NC(=O)c2ccccn2)cc1OC	-5.3	-1.0
O=C(C1CCN(Cc2ccc(OCc3ccccc3)cc2)CC1)N1CCN(c2ccccc2)CC1	63.3*	-6.8
CN1CCN(CCCNC(=O)C2CCN(c3nnc4ccccn34)CC2)CC1	2.0	-4.6
O=C1C(=O)N(Cc2c(F)cccc2Cl)c2ccc(Br)cc21	66.0*	0.1
O=C(CNC1=NCCC1)c1ccc(Br)cc1	0.0	0.8
COC(=O)c1cnc2nc(C)ccc2c1Nc1cc(Cl)ccc1C	65.3*	0.0
CSc1nc(N)nc(SC/C=C/c2ccccc2)c1C#N	-8.0	-0.8
COc1ccccc1C1Oc2ccccc2C2=C1C(c1ccc(C)cc1)n1ncnc1N2 (centres undefined)	15.0	-0.7
COc1cc(-c2nc(-c3ccccc3)c(-c3ccc(O)cc3)[nH]2)cc(OC)c1O	88.0*	-1.1
CC(C)CC(=O)N1CCN(CC2CC=CCC2)CC1 (centres undefined)	3.6	90.7*
CNC(=O)CSc1ncc(-c2ccc(Br)cc2)n1Cc1ccccc1	69.1*	-7.8
O=C(Cn1[nH]c(-c2ccccc2)cc1=O)Nc1ccc(Cl)cc1	63.0*	-1.9
Cc1cc2nn(-c3ccccc3)nc2cc1NC(=O)c1ccccc1I	-4.2	-5.4
O=C1C(=O)N(Cc2ccccc2Cl)c2ccc(Br)cc21	86.0*	-2.2
COc1ccc(-c2[nH]ncc2-c2ccc(F)cc2)c(O)c1	38.7	-6.2
Cc1ccccc1-n1nc2c(c1NC(=O)c1cccc([N+](=O)[O-])c1)CSC2	5.0	-0.5
O=C(C1CCCN(c2nccnc2Sc2ccccc2)C1)N1CCCCC1 (centres undefined)	10.0	-4.5
CCNS(=O)(=O)c1cc(-c2nn(C)c(=O)c3ccccc23)ccc1C	1.0	18.9
SMILES	mHTT-CaM PPI inh	Pf apPOL inh
CCCCOc1cccc(NC(=O)CSc2cccc3cccnc23)c1	0.1	-0.2
O=C(Cc1ccccc1[N+](=O)[O-])Nc1cccc2c1CCCC2	0.8	-2.6
CCN1CCN(C(=O)c2nc3ccccn3c2-c2ccc(OC)cc2)CC1	5.4	-4.8
CC1(C)c2ccccc2N2CCC(=O)NC21C=Cc1cccs1 (centres undefined)	.	-8.9
COc1cccc(-c2cc(C(=O)N3CCN(C(=O)c4ccco4)CC3)n(C)n2)c1	0.9	-8.4
Cc1ccc(C)c(N2CCN(C(=O)c3cn4c(n3)CCCC4)CC2)c1	51.0*	-5.4
COc1ccccc1C=C1Oc2c(ccc3c2CN(c2ccc4c(c2)OCCO4)CO3)C1=O	28.0	-4.0
Cc1ccn2c(NC(=O)C(C)C)c(CCc3ccccc3)nc2c1	0.7	-4.0
COc1ccc(OC)c(NC(=O)c2cc(C)n(CCN(C)C)c2C)c1	23.3	-1.3
Cc1ccc(C(=O)N2CCC(CCNS(=O)(=O)c3c(C)noc3C)CC2)cc1	61.9*	-0.6
COc1cc(/C=C2\C(=O)ON=C2C)cc(Br)c1OCc1ccc(C)cc1	70.0*	14.2
Cc1ccn2c(NC(=O)C(C)C)c(-c3cccc(F)c3)nc2c1	-1.1	5.0
CC1(C)CC(=O)C2=C(C1)NC1=C(C(=O)c3ccccc31)C2c1ccc(F)cc1 (centres undefined)	62.0*	-6.3
CCCCCSc1nnc2c(n1)OC(c1cccnc1)Nc1ccccc1-2 (centres undefined)	6.0	-3.3
COc1ccc(OC)c(Nc2nc3nonc3nc2Nc2ccc(F)cc2)c1	14.0	4.9
Cc1ccccc1N=C1Nc2ccccc2N[C@]12C[C@H]1CCCC(=O)N3CC[C@@H](C2)[C@@H]13	14.7	-1.2
Cc1cc(C(=O)Nc2ccc3c(c2)CN(C(=O)C(C)C)CC3)c(C)o1	-5.5	-5.7
COc1ccc(C)cc1NC(=O)c1oc(=O)c2ccccc2c1-c1ccc(C)cc1	-7.0	-6.3
CC(=O)N1CCc2cc(N3CC(C(=O)NCCC(C)C)CC3=O)ccc21 (centres undefined)	-0.2	0.7
COc1ccc(-c2coc3c(C)c4oc(=O)c5c(c4cc23)CCC5)cc1	2.0	-4.0
Cc1ccc(S(=O)(=O)Nc2nc(-c3ccccc3)c(-c3ccccc3)o2)cc1	50.0*	-6.5
COc1ccccc1C1CC(c2cc(Cl)ccc2O)=NN1 (centres undefined)	47.0	-7.4
COc1ccccc1OCC(=O)NCc1ccc(C)cc1	-5.6	-2.5
COc1ccccc1C(=O)N1CCCC(c2ccnc(-c3cccc(F)c3)n2)C1 (centres undefined)	51.0*	-3.6
N#CSC(C#N)Cc1ccc([N+](=O)[O-])cc1 (centres undefined)	59.9*	-0.6
SMILES	mHTT-CaM PPI inh	Pf apPOL inh
O=C(Nc1ccc(Nc2ccccc2)cc1)c1ccc(Br)o1	61.0*	-9.0
C[C@@H]1CCC(=O)N(CC[C@H](Sc2ccccc2)c2ccccc2)CC1	46.3	-3.4
Cc1cc(C)n2nc(SCc3ccc(F)cc3Cl)nc2n1	52.0*	-8.9
Cc1cc([N+](=O)[O-])ccc1NCc1c[nH]c2ccccc12	68.6*	1.5
O=C1CSC(c2ccc([N+](=O)[O-])cc2)N1c1cc(F)ccc1Cl (centres undefined)	1.0	-8.1
CCc1nc2c(NC(=O)c3cc(C)ccc3C)cccn2n1	-0.9	1.8
CCn1cc(CC(=O)N2CCN(c3ccccc3)CC2)c2cccnc21	13.3	-4.6
COc1cccc(C2N(c3ccccn3)C(=O)C3CCCN32)c1OC (centres undefined)	-3.1	-1.8
COc1ccccc1C1C(C(=O)Nc2ccccc2F)=C(C)NC2=C1C(=O)CC(C)(C)C2 (centres undefined)	0.0	0.8
Brc1ccc(Nc2nc(-c3cccnc3)nc3ccccc23)cc1	12.0	-0.9
O=C(Nc1ccc2c(c1)OCO2)C1CCCN(c2cnn(Cc3ccccc3)c(=O)c2)C1 (centres undefined)	69.3*	-1.9
c1ccc(CN2CCCC(c3n[nH]c(C4CC4)n3)C2)nc1 (centres undefined)	95.3*	-19.9
O=[N+]([O-])c1cccc2c1NC(c1cccc(Cl)c1Cl)C1CC=CC21 (centres undefined)	73.0*	-2.8
CCN(CC)CCCNCc1c(F)cccc1Cl	13.0	-12.0
O=C(Cc1nc(-c2ccccc2)n[nH]1)Nc1ccc(F)cc1	-2.6	2.1
COc1ccc(OC)c(CN2CCc3nc(N4CCN(c5ccccn5)CC4)ncc3C2)c1	50.1*	-1.6
O=C(C=CC(=O)Oc1ccc(Cl)cc1Cl)Oc1ccc(Cl)cc1Cl	.	-4.5
CC1=Nc2cc(C(=O)NCCCN3CCC(C)CC3)ccc2Sc2ccc(Cl)cc21	53.0*	-16.4
FC(F)(F)c1ccc(/C=N\n2c(-c3ccccc3)n[nH]c2=S)cc1	i	.
CCC1CCCCN1CCCNC(=O)C1CCN(c2nc3cccnc3s2)CC1 (centres undefined)	12.7	-3.5
Cc1cc(=O)n(CC(=O)Nc2ccccc2)c(N2CCCCC2)n1	-15.0	-1.7
COc1ccc(Cl)cc1N=CC1=C(O)CC(c2ccccc2)CC1=O (centres undefined)	0.0	6.1
COc1ccc(CCNS(=O)(=O)c2ccc(C)cc2)cc1OC	-6.1	-5.1
COc1ccc(C2CC(C(F)(F)F)n3nc(C(=O)Nc4cccc(O)c4)c(Cl)c3N2)cc1 (centres undefined)	32.0	-2.5
